Assay outcomes deposited in PubChem BioAssay by National Center for Advancing Translational Sciences (NCATS).
HCV inh: inhibitors of hepatitis C virus infection. Huh7.5.1 HCVcc-Cre infection, luciferase reporter, 44 h. Potency, µM (titrated, usually from 41.8 µM), usual class: inhibitors. hit rate 3.4% among 340,000. AID 651820
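Compounds are dispensed onto cells plated 4 h earlier at 1,000 per well, with HCVcc-Cre virus (about 0.5 moi) added next. Following 44 h of culture, luminescent signal is measured for 15 sec after 15 min with substrate at room temperature.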
Pf growth 96h: P. falciparum growth inhibition at 96 hours; P. falciparum luciferase reporter growth, 96 h; Potency, µM (titrated, usually from 28.7 µM), most hits filed as inhibitors; hit rate 6.9% among 320,000
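Parasite growth measured via integrated firefly luciferase reporter in P. falciparum. Infected erythrocytes at 2% hematocrit, 0.05% parasitemia final were treated 96 hours at 37 C under 5% CO2, and luminescence was read.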
Shiga inhibitor: Shiga toxin inhibition. Vero cells, Shiga toxin protein synthesis inhibition reporter. hit rate 9.2% among 290,000. AID 2315. inhibition, % at 38.7 µM; in the data active = inhibition mostly above about 28%, no sharp cut-off; inactive = mostly below about 43%
HCMV inh: inhibitors of human cytomegalovirus; AID 1259415; HFF cells, HCMV-luciferase reporter, 72 h; active compounds read low; activity change, negative = inhibition, % at 57.5 µM; hit rate 4.5% among 410,000; in the data active = activity change below about -60%; inconclusive = no clear call, values can overlap the other calls; inactive = above about -39%
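Screen run at 2 compound doses on HFFs infected with reporter HCMV, MOI 1 PFU/cell. Luciferase activity from cell lysates at 72 h post infection gave inhibition relative to buffer-only and Salinomycin wells.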
Pf growth 48h: inhibits P. falciparum growth in the first generation, 48 h; P. falciparum luciferase growth in erythrocytes, 48 h; Potency, µM (titrated, usually from 28.7 µM), usual class: inhibitors; hit rate 5.9% among 310,000; AID 504832
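First compound was added to culture medium, then infected red cells at 0.1% parasitemia and 2% hematocrit (final). After incubation at 37 C under 5% CO2, luciferase detection reagent was dispensed and light output recorded.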
Cycloheximide cs: affects cycloheximide protein synthesis inhibition readout, counter-screen. cell reporter, cycloheximide protein synthesis inhibition counterscreen. max response, %. hit rate 12% among 300,000. AID 2314; in the data active = max response mostly above about 13%, no sharp cut-off; inactive = mostly below about 14%; note: read at 38.3 µM for the half of the compounds with a filed dose
A number is an active result; ! = not active in a repeat; [ ] = remark or other dose. Most compounds without a hit are left out; they make up all but 21% or so of the library. Unless noted, calls come from the whole dose curve; as a rule, active = well fitted inhibition curve with a large enough effect; inconclusive = small, poorly fitted or top-dose-only effect, or another doubt; inactive = no such curve, though single readings can be large or run the other way.

What do the screens show for `O=C(Nc1ccc(CN2CCOCC2)cc1)c1cccs1`?
HCV inh: inactive; Pf growth 96h: inactive; Shiga inhibitor: 64; HCMV inh: inactive; Pf growth 48h: inactive; Cycloheximide cs: 27

What do the screens show for `O=C1c2ccccc2C2(c3cc(C(F)(F)F)cc(C(F)(F)F)c3)NCCN12` (configuration not stated)?
HCV inh: inactive; Pf growth 96h: inconclusive; Shiga inhibitor: inactive; HCMV inh: inactive; Pf growth 48h: inconclusive; Cycloheximide cs: inactive

How did Cc1cccc(OCC(=O)Nc2ccccc2-c2ccccc2)c1 do in these assays?
HCV inh: inconclusive; Pf growth 96h: inactive; Shiga inhibitor: inactive; HCMV inh: inactive; Pf growth 48h: inactive; Cycloheximide cs: inactive

What do the screens show for `Cc1ccc(Nc2nc(N)nc(CN3CCN(C(=O)c4ccco4)CC3)n2)cc1Cl`?
HCV inh: inactive; Pf growth 96h: 7.38µM; Shiga inhibitor: inactive; HCMV inh: inactive; Pf growth 48h: inconclusive; Cycloheximide cs: inactive

How did COC(=O)CSc1nc2sc3c(c2c(=O)n1C1CCCCC1)CCN(C)C3 do in these assays?
Pf growth 96h: inactive; Shiga inhibitor: inactive; Cycloheximide cs: inactive

How did N#C/C(=C/C1=C(N2CCOCC2)C(=C/c2cccc([N+](=O)[O-])c2)/CC1)C(=O)Nc1ccccc1F do in these assays?
HCV inh: inconclusive; HCMV inh: inactive

Results for COCCN=c1scc(-c2cccs2)n1/N=C(\C)c1ccco1 ?
HCV inh: inactive; Pf growth 96h: inconclusive; Shiga inhibitor: 124; HCMV inh: inactive; Pf growth 48h: inactive; Cycloheximide cs: 83

How did Clc1ccc(-c2ccc(CNCC3CCCO3)o2)cc1 (configuration not stated) do in these assays?
HCV inh: inactive; Pf growth 96h: inactive; Shiga inhibitor: 96.5; HCMV inh: inactive; Pf growth 48h: inactive; Cycloheximide cs: 35.1

What do the screens show for `O=C(Nc1ccc(Cl)cn1)Nc1ccc(Cl)cn1`?
HCV inh: inactive; Pf growth 96h: inconclusive; Shiga inhibitor: inactive; HCMV inh: inactive; Pf growth 48h: inactive; Cycloheximide cs: inactive

What do the screens show for `COc1cccc(CNC(=O)C(=O)NCC(c2ccco2)S(=O)(=O)c2ccccc2)c1` (configuration not stated)?
HCMV inh: inactive

How did COc1ccc(-c2nc(N)nc(C(F)(F)F)c2-c2csc(C)n2)c(O)c1 do in these assays?
HCV inh: inactive; Pf growth 96h: inactive; Shiga inhibitor: inactive; HCMV inh: inactive; Pf growth 48h: inactive; Cycloheximide cs: inactive

What do the screens show for `Cc1ccc(S(=O)(=O)c2c(O)cc(C)c(NS(=O)(=O)c3ccc(Br)cc3)c2C)cc1`?
HCMV inh: inactive

What do the screens show for `CCc1[nH]nc(C(=O)N2CCCC(C(=O)c3cccc(OC(C)C)c3)C2)c1C` (configuration not stated)?
HCV inh: inconclusive; Pf growth 96h: inconclusive; Shiga inhibitor: 50.7; HCMV inh: inactive; Pf growth 48h: inconclusive; Cycloheximide cs: 24.1

What do the screens show for `O=C(CSc1ccc(Br)cc1)N1CCOCC1`?
HCV inh: inactive; Pf growth 96h: inactive; Shiga inhibitor: 45.9; HCMV inh: inconclusive; Pf growth 48h: inactive[0.00184 µM]; Cycloheximide cs: 27.2

Results for CCCCNC(=O)CCC1N=C2c3ccccc3N=C(SCC(=O)NCCc3ccc(OC)c(OC)c3)N2C1=O (configuration not stated) ?
HCMV inh: inactive

What do the screens show for `CC1(NC(=O)Cc2c(Cl)cccc2Cl)CCS(=O)(=O)C1` (configuration not stated)?
HCV inh: inactive; Pf growth 96h: inactive; HCMV inh: inactive; Pf growth 48h: inconclusive

Results for Cc1ccccc1Cn1c2ccccc2c2cnn(CC(=O)NCc3cccc(Cl)c3)c(=O)c21 ?
HCMV inh: -78.4

Results for COC(=O)C1=NNC2C(=O)N(C3CCCCC3)C(=O)C12 (configuration not stated) ?
HCV inh: inactive; Pf growth 96h: 3.3µM; Shiga inhibitor: inactive; HCMV inh: inactive; Pf growth 48h: inactive; Cycloheximide cs: inactive

Results for CC(=NNC(=S)SCc1ccccc1)c1ccccn1 ?
HCV inh: 0.32µM; HCMV inh: -97

How did CS(=O)(=O)N(CC(=O)Nc1ccccc1C(=O)NCc1ccccc1)c1ccc2c(c1)OCCO2 do in these assays?
HCV inh: inconclusive; Shiga inhibitor: inactive; HCMV inh: inactive; Pf growth 48h: inconclusive; Cycloheximide cs: inactive

What do the screens show for `Cc1ccc(S(=O)(=O)N2CCCCC2C(=O)Nc2ccc(N(C)C)cc2)cc1` (configuration not stated)?
HCV inh: inconclusive; HCMV inh: inactive

How did Nc1nc(CN2CCC(Cc3ccccc3)CC2)nc(Nc2ccccc2)n1 do in these assays?
HCV inh: inconclusive; Pf growth 96h: 7.38µM; Shiga inhibitor: inactive; HCMV inh: inactive; Cycloheximide cs: inactive

What do the screens show for `COC(=O)c1ccc2nc(NC(=O)C(C)C)sc2c1`?
HCV inh: inactive; Pf growth 96h: inactive; Shiga inhibitor: 97.9; HCMV inh: inactive; Pf growth 48h: inactive; Cycloheximide cs: 51.9

Results for O=C(NC1CCCCC1)C1CN(S(=O)(=O)c2ccccc2)CCN1S(=O)(=O)c1ccccc1 (configuration not stated) ?
HCV inh: inactive; Pf growth 96h: 11.7µM; Shiga inhibitor: inactive; HCMV inh: inactive; Pf growth 48h: inactive; Cycloheximide cs: inactive

How did Cc1nc2oc3ccc(F)cc3c(=O)c2cc1C(=O)O do in these assays?
HCV inh: inactive; Pf growth 96h: inactive; Shiga inhibitor: inactive; Pf growth 48h: inactive; Cycloheximide cs: 27

Results for COc1ccc(OC)c(NC(=O)c2cnn(-c3ccc(C)cc3)c2C2CCNCC2)c1 ?
HCMV inh: inactive

How did Cc1ccc(C2=NN(C(=S)Nc3ccccc3)C(c3ccco3)C2)cc1 (configuration not stated) do in these assays?
HCV inh: inactive; Pf growth 96h: 9.3µM; Shiga inhibitor: 71; HCMV inh: inactive; Pf growth 48h: inactive; Cycloheximide cs: 39

How did COc1ccc(Cc2nnc(-c3ccc(F)cc3)o2)cc1OC do in these assays?
HCV inh: inconclusive; Pf growth 96h: inconclusive; Shiga inhibitor: inactive; HCMV inh: inactive; Pf growth 48h: inactive; Cycloheximide cs: inactive

What do the screens show for `CCCC(=O)N1CC2(CCN(C(C)=O)CC2)c2c(n(C)c3cc(OC)ccc23)[C@H]1CO`?
HCMV inh: inactive

Results for CN(C)C1=NC[C@H](Cc2ccccc2)N1CC1CCCC1 ?
HCV inh: inconclusive; Pf growth 96h: inconclusive; HCMV inh: inactive; Pf growth 48h: inconclusive

What do the screens show for `Cc1ccc(C(=O)CSc2nnc(CNc3nc(-c4ccccc4)cs3)n2C)cc1`?
HCV inh: inactive; Pf growth 96h: 13µM; Shiga inhibitor: inactive; HCMV inh: inconclusive; Pf growth 48h: inconclusive; Cycloheximide cs: inactive

What do the screens show for `CC(=O)CCc1ccc(OCCCOc2cccc3cccnc23)cc1`?
HCV inh: inconclusive; Pf growth 96h: inconclusive; Shiga inhibitor: 46; HCMV inh: inactive; Pf growth 48h: inconclusive; Cycloheximide cs: 29

Results for COc1cccc(NC(=O)/C=C/c2ccccc2[N+](=O)[O-])c1 ?
HCV inh: inconclusive; Pf growth 96h: inconclusive; Shiga inhibitor: 74.2; HCMV inh: inactive; Pf growth 48h: inactive; Cycloheximide cs: 61.0

Results for CCN1CCC(N(Cc2ccc3c(c2)OCO3)C(=O)Nc2ccccc2OC)CC1 ?
HCMV inh: inactive
